In PubChem BioAssay:
The source made the active and inactive calls.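 How the source made its calls, unless noted: active means a full or partial loss of lipid-probe fluorescence in the fish gall bladder, intestine or both, judged by eye; inactive means no fluorescence loss, or compound toxic to the fish.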

Experiments:
[1] = inhibitors of TNFa-induced NFkB p65 translocation, primary screen, imaging, HUVEC, MLSMR starter and 10KST1 sets (AID 438;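 active means inhibition above 20% together with a positive visual image hit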;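 further: compound added about 3h40 before a 20 min TNFalpha stimulation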;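 on inhibition: signal is the nuclear over cytoplasmic p65 intensity ratio per well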); settings: HUVEC TNFa-induced p65 nuclear translocation; cell count: measured here: nuclei count (cytotoxicity indicator), at 2.08 µM unless noted; inhibition: at 2 µM, stronger effect = higher value unless noted
[2] = inhibitors of E-selectin induction by TNFa, primary screen, imaging, HUVEC, immunofluorescence, MLSMR starter and 10KST1 sets (AID 487;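 active means visually confirmed hit in the image check and inhibition above 20%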;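 on inhibition: signal is fraction of cell area covered by stained E-selectin grains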;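 on nuclei count: 100% = median nuclei count of all wells on the same plate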); settings: HUVEC TNFalpha-induced E-selectin immunofluorescence imaging, at 2 µM; inhibition: stronger effect = higher value; nuclei count: measured here: cell number, toxicity
[3] = DUSP6 inhibitors restoring Erk phosphorylation by chemical complementation, primary imaging in DUSP6-transfected HeLa (AID 609;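 active means compounds giving at least 50% inhibition in the cell-based MKP-3 phosphatase rescue imaging test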;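 on inhibition: phospho-Erk level distribution per well compared with pooled transfected vehicle control wells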); settings: HeLa MKP-3 transfected, phospho-Erk imaging KS statistic, at 10 µM
[4] = biological target: Dual specificity protein phosphatase 6 (Homo sapiens) (UniProt Q16828); assay: as above; settings: HeLa MKP-3 transfected, phospho-Erk imaging KS statistic, at 10 µM, stronger effect = higher value
Chain of Dual specificity protein phosphatase 6 (Homo sapiens) (Q16828 whole entry, looked up): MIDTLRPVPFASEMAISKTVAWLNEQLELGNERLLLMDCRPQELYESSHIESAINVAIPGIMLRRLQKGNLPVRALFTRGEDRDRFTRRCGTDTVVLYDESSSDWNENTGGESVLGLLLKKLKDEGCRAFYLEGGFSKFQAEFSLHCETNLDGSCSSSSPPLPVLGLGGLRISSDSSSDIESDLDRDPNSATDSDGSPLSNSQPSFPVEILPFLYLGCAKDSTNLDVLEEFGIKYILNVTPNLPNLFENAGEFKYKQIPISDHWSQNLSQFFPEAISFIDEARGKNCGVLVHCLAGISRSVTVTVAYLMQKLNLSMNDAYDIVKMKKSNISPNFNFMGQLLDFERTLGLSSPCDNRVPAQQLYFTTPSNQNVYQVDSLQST

[5] = biological target: Voltage-gated potassium channel subunit beta-2 (Rattus norvegicus) (UniProt P62483); assay: KvBeta enzyme negative modulators, primary screen, biochemical, NADPH fluorescence (AID 622;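 active means fluorescence slope higher than the sample average by over 3 SD, cut at about -0.22 in these data, passing the limit was not always enough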;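 further: slope of raw intensity against log time taken from 70 to 1610 s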); settings: recombinant KvBeta, 4-cyanobenzaldehyde reduction, at 10 µM, stronger effect = higher value
Chain of Voltage-gated potassium channel subunit beta-2 (Rattus norvegicus) (P62483 whole entry, looked up): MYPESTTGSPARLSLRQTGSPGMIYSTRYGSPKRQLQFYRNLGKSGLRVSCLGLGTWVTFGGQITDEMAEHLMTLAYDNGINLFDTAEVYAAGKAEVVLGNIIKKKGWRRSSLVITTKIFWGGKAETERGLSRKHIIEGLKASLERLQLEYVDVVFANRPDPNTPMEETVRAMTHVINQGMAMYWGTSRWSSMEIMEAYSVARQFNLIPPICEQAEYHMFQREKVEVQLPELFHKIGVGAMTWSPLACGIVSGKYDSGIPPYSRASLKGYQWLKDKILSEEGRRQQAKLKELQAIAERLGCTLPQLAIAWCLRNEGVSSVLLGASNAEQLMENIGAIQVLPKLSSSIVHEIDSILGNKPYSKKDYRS

[6] = biological target: Voltage-gated potassium channel subunit beta-2 (Rattus norvegicus) (UniProt P62483); assay: KvBeta positive modulators, primary screen, biochemical, NADPH fluorescence (AID 623;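 active means NADPH fluorescence slope more negative than the mean of all samples by about 3 SD, 99.7% confidence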;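 further: fluorescence intensity change per second fitted from 20 to 320 s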); settings: Recombinant KvBeta, NADPH fluorescence decrease slope, 10 min; at 10 µM; stronger effect = lower value
[7] = biological target: Alpha-2C adrenergic receptor (Homo sapiens) (UniProt P18825); assay: modulators of alpha2C/GIRK thallium flux, primary screen, cell-based, HEK293 alpha2C/GIRK1/2 (AID 624;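 active means fluorescence slope after compound addition differing from the mean of all screened samples at 99.7% confidence, in either direction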;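 further: slope of fluorescence ratio to pre-addition baseline per second over 15 to 24 s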); settings: thallium flux BTC fluorescence, at 10 µM, actives lie on both sides
Chain of Alpha-2C adrenergic receptor (Homo sapiens) (P18825 whole entry, looked up): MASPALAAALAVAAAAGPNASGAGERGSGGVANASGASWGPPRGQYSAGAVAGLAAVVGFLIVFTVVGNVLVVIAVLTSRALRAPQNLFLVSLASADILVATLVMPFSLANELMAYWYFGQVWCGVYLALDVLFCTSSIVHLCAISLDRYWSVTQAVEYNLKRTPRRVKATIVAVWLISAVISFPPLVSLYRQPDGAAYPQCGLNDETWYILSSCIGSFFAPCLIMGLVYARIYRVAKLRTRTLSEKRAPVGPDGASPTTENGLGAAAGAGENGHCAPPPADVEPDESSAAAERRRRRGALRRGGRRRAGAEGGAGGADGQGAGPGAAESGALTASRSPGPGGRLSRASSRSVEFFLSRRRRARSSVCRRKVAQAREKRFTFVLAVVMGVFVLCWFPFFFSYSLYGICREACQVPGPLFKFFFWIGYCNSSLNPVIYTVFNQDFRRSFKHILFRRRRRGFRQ

[8] = inhibitors of larval lipid processing in zebrafish, primary screen, whole organism, PED6 fluorescence, gall bladder and intestine (AID 686); settings: Zebrafish larvae PED6 lipid processing, fluorescence scoring;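 further: larvae 5 to 7 days old with five fish per well; signal comes from phospholipase A2 cleavage of quenched PED6 carried via bile; overnight exposure to compound and PED6 before scoring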
[9] = inhibitors of Chlamydomonas gravitaxis, primary screen, whole organism, Chlamydomonas reinhardtii, WT vs cilia-less mutant, absorbance, 96-well (AID 463189;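 active means inhibition at or above 50% relative to wild type and mutant plate controls; inactive means inhibition below 50%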;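 further: 0% = wild type cc124 cells in DMSO and 100% = ciliumless bld1 mutant cells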); settings: OD600 absorbance, 2 days, at 10 µM, stronger effect = higher value
[10] = biological target: Muscarinic acetylcholine receptor M4 (Homo sapiens) (UniProt P08173); assay: compounds altering M4/GIRK thallium flux, either direction, primary screen, M4 allosteric agonist project, cell-based, HEK293 M4/GIRK, BTC-AM (AID 625;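 active means fluorescence slope after compound addition differing from the mean of all tested samples at 99.7% confidence, mostly higher but some lower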;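 further: thallium influx through GIRK channels coupled to M4 in HEK293 cells with BTC-AM dye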); settings: at 10 µM, actives lie on both sides
Chain of Muscarinic acetylcholine receptor M4 (Homo sapiens) (P08173 whole entry, looked up): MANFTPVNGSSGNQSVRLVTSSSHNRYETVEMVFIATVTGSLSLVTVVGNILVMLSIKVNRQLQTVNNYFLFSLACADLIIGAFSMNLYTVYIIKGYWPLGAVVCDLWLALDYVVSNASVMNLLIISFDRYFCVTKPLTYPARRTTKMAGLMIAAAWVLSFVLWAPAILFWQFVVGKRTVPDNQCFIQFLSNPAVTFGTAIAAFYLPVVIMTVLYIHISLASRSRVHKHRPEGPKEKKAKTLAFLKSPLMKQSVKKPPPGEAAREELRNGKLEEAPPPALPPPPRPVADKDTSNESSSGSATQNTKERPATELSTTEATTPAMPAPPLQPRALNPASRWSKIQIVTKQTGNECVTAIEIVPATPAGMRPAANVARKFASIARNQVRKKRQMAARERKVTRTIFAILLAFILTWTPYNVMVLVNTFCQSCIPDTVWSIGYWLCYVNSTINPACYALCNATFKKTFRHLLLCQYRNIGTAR

[11] = measured here: cell density z-score
[12] = measured here: nuclear c-Myc green intensity z-score
[13] = measured here: nuclear pErk red intensity z-score, stronger effect = higher value

SMILES | cell count [1] | inhibition [1] | inhibition [2] | nuclei count [2] | z-score [3, 11] | z-score [3, 12] | z-score [3, 13] | inhibition [4] | fluorescence slope [5] | NADPH fluorescence slope [6] | slope [7] | outcome [8] | inhibition [9] | fluorescence slope [10]
CCCCSP1(=S)NCCCO1 (stereo not drawn) | 490 | -12.8% (inactive) | -2.8% (inactive) | 116% | 0.851 | -1.48 | -1.55 | 9.39% (inactive) | -0.465 (inactive) | -0.000374 (inactive) | 0.00445 (inactive) | inactive | 18.8% (inactive) | 
COc1cccc(-n2c(C)nc3ccccc3c2=O)c1 | 554 | 7.1% (inactive) | -57.2% (inactive) | 161% | 0.773 | 1.04 | -1.15 | 7.73% (inactive) | -0.353 (inactive) | 2e-05 (inactive) | 0.00545 (inactive) | inactive | -5.87% (inactive) | 
CCCSP1(=S)NCCCO1 (stereo not drawn) | 455 | -11.8% (inactive) | -157% (inactive) | 122% | 0.345 | -0.499 | -0.356 | -2.07% (inactive) | -0.54 (inactive) | -7.2e-05 (inactive) | 0.00464 (inactive) | inactive | 20.8% (inactive) | 
CCN(CC)CCN=C(C)c1c(O)n(-c2ccccc2OC)c(=O)[nH]c1=O | 564 | 0.8% (inactive) | -34% (inactive) | 88.8% | -0.563 | -1.02 | 1.36 | -2.91% (inactive) | -0.555 (inactive) | -2.8e-05 (inactive) | 0.0051 (inactive) | inactive | -0.4% (inactive) | 
CC(=O)OC1N=C(c2ccccc2)c2ccccc2NC1=O (stereo not drawn) | 428 | -3.5% (inactive) | 14.8% (inactive) | 88.8% | 0.0297 | -1.27 | -0.528 | 6.04% (inactive) | -0.509 (inactive) | -5.2e-06 (inactive) | 0.00675 (inactive) | inactive | 12.3% (inactive) | 
C=CCC1(CN2CCCCCC2=O)C(=O)NC(=O)NC1=O | 656 | 4% (inactive) | -118% (inactive) | 148% | -0.0973 | 0.0168 | -1.06 | 11.3% (inactive) | -0.517 (inactive) | -6.8e-05 (inactive) | 0.00505 (inactive) | inactive | -7.71% (inactive) | 
CCN(CC)CCCC(C)N=C(c1ccccc1)c1c(O)n(C)c(=O)n(C)c1=O (stereo not drawn) | 617 | -1.4% (inactive) | -14.1% (inactive) | 134% | 0.00172 | -0.468 | 1.57 | -1.12% (inactive) | -0.507 (inactive) | -7.1e-05 (inactive) | 0.00446 (inactive) | inactive | 8.34% (inactive) | 
CC(=O)OC1(Cc2ccccc2)CN2CCC1c1ccccc12 (stereo not drawn) | 574 | -15.2% (inactive) | -118% (inactive) | 130% | 0.311 | -0.615 | 0.994 | -9.91% (inactive) | -0.516 (inactive) | -4e-05 (inactive) | 0.00421 (inactive) | inactive | 14.3% (inactive) | 
CCOc1ccccc1-n1c(O)c(C=Nc2c(C)n(C)n(-c3ccccc3)c2=O)c(=O)[nH]c1=O | 629 | -13.3% (inactive) | -48.3% (inactive) | 148% | 1.53 | -0.137 | 0.143 | 22.7% (inactive) | -0.432 (inactive) | -4.9e-06 (inactive) | 0.00796 (inactive) | inactive | 0.366% (inactive) | 
CCCCSP1(=S)NCCCN1 | 430 | -6.2% (inactive) | -45.8% (inactive) | 139% | 1.38 | -0.994 | 0.0968 | 22.7% (inactive) | -0.484 (inactive) | -0.000231 (inactive) | 0.00525 (inactive) | inactive | 32.8% (inactive) | 
CCC(=NCCOc1ccc(Cl)cc1)c1c(O)n(C)c(=O)n(C)c1=O | 555 | -7.6% (inactive) | -89.2% (inactive) | 99.1% | 0.38 | -2.81 | 0.837 | 13.2% (inactive) | -0.532 (inactive) | -0.00015 (inactive) | 0.0044 (inactive) | inactive | 19.1% (inactive) | 
CCOC(C(=O)OCC(O)CN(CC)CC)(c1ccccc1)c1ccccc1 (stereo not drawn) | 598 | -12.4% (inactive) | -341% (inactive) | 184% | -0.241 | -0.53 | 1.71 | -5.89% (inactive) | -0.446 (inactive) | -0.000326 (inactive) | 0.00508 (inactive) | inactive | 19.6% (inactive) | 
CC(C)OC(=O)c1c(N)n(Cc2ccco2)c2nc3ccccc3nc12 | 337 | -5.5% (inactive) | -136% (inactive) | 108% | -1.01 | 1.4 | -1.07 | -4.7% (inactive) | -0.101 (inactive) | 1e-05 (inactive) | 0.00512 (inactive) | inactive | 1.76% (inactive) | 
C=CCn1c(O)c(C=Nc2ccc(N(CC)CC)cc2)c(=O)[nH]c1=O | 321 | 4.1% (inactive) | -65.7% (inactive) | 88.8% | -1.25 | 0.816 | -0.799 | -1.75% (inactive) | -0.321 (inactive) | -6.9e-05 (inactive) | 0.00606 (inactive) | inactive | 25.3% (inactive) | 
CC1CCC(C(C)C)C(OP(N)(=O)c2ccccc2)C1 (stereo not drawn) | 413 | -4.7% (inactive) | -225% (inactive) | 189% | 1.77 | -0.238 | 0.0184 | 36.1% (inactive) | -0.406 (inactive) | -7.4e-05 (inactive) | 0.00486 (inactive) | inactive | 1.67% (inactive) | 
O=c1[nH]c(=O)n(C2CCCCC2)c(O)c1C=NCCCn1ccnc1 | 684 | -20.4% (inactive) | -84.3% (inactive) | 153% | 1.04 | -1.34 | -0.814 | 6.04% (inactive) | -0.428 (inactive) | 6.8e-06 (inactive) | 0.00637 (inactive) | inactive | 0.521% (inactive) | 
CCc1nc(N2CCNCC2)c(C#N)c2c1CSC(C)(C)C2 | 652 | 3% (inactive) | -79.8% (inactive) | 159% | -1.09 | -0.257 | 0.497 | 1.12% (inactive) | -0.474 (inactive) | -1.6e-05 (inactive) |  | inactive | 15% (inactive) | 0.00552 (inactive)
CCN(CC)CCCNC(=O)c1c(O)c2ccccc2n(Cc2ccccc2)c1=O | 520 | -4.8% (inactive) | -10.6% (inactive) | 98.5% | 3.05 | 0.407 | -1.44 | 15.8% (inactive) | -0.425 (inactive) | -6.7e-06 (inactive) | 0.00401 (inactive) | inactive | -10.8% (inactive) | 
COCC(C)OC(=O)c1c(N)n(Cc2ccco2)c2nc3ccccc3nc12 (stereo not drawn) | 433 | -9.3% (inactive) | -115% (inactive) | 147% | -0.578 | 0.931 | -0.00965 | -11.9% (inactive) | -0.0512 (inactive) | -2.8e-07 (inactive) | 0.0047 (inactive) | inactive | 7.25% (inactive) | 
CCCCOCCCn1c(N)c(C(=O)OCCOC)c2nc3ccccc3nc21 | 525 | -11.4% (inactive) | -48% (inactive) | 152% | -0.11 | -0.345 | 0.203 | 15.5% (inactive) | -0.052 (inactive) | -3.5e-06 (inactive) | 0.00403 (inactive) | inactive | 29.3% (inactive) | 
CN(C)CCc1nn[nH]n1 | 586 | -12.8% (inactive) | -15.2% (inactive) | 115% | -0.419 | 0.458 | 0.261 | 1.75% (inactive) | -0.47 (inactive) | -0.000339 (inactive) | 0.00441 (inactive) | inactive | 25.8% (inactive) | 
CC(=O)C1(c2ccccc2)CCNCC1 | 472 | 0.5% (inactive) | -152% (inactive) | 138% | -0.428 | 0.195 | 0.843 | 7.93% (inactive) | -0.522 (inactive) | -4.6e-05 (inactive) | 0.00442 (inactive) | inactive | 14.1% (inactive) | 
CCN(CC)CCN=Cc1c(O)n(CCc2ccccc2)c(=O)[nH]c1=O | 479 | 7.8% (inactive) | -1.8% (inactive) | 88.8% | 0.714 | -0.47 | -1.29 | 28% (inactive) | -0.368 (inactive) | 9.5e-06 (inactive) | 0.00625 (inactive) | inactive | -6.45% (inactive) | 
COc1cccc(-n2c(O)c(C=NCCN3CCOCC3)c(=O)[nH]c2=O)c1 | 512 | -1.1% (inactive) | -10.1% (inactive) | 92.8% | -1.1 | 2.1 | 0.315 | -5.26% (inactive) | -0.386 (inactive) | -1.1e-05 (inactive) | 0.00613 (inactive) | inactive | -13% (inactive) | 
CC(=C1C(=O)c2ccccc2C1=O)N1CCN(CCN=Cc2c(O)n(C)c(=O)n(C)c2=O)CC1 | 584 | -2.8% (inactive) | -90.4% (inactive) | 138% | -0.147 | 0.321 | 0.747 | 1.98% (inactive) | -0.482 (inactive) | -2e-05 (inactive) | 0.00537 (inactive) | inactive | 18.5% (inactive) | 
Cc1c(N=Cc2c(O)n(CCc3ccc(F)cc3)c(=O)[nH]c2=O)c(=O)n(-c2ccccc2)n1C | 647 | -28% (inactive) | -9.6% (inactive) | 155% | -1.16 | -1.2 | 1.06 | -0.624% (inactive) | -0.389 (inactive) | -4.5e-05 (inactive) | 0.0062 (inactive) | active; weak signal in gallbladder and intestine | 8% (inactive) | 
